Test results from PubChem BioAssay.
Active and inactive are the calls of the source. Unless noted, the rule behind the calls is not given here.

Columns and labels:
[1] = anti-His antibody binders, primary screen, artefact control for SMM control protein annotation, biochemical, small-molecule microarray, 635 nm fluorescence (AID 1128); conditions: anti-His Alexa647 antibody binding, higher = more signal;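 note: score merges feature fluorescence with signal-to-noise for each printed compound spot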
[2] = test system: Human papillomavirus type 1a E7 protein (residues 1-88); test: HPV1a E7 small-molecule binders, primary screen, biochemical, small-molecule microarray, residues 1-88, 635 nm (AID 1129); conditions: small-molecule microarray binding, fluorescence 635 nm; higher = more signal
[3] = target: Focal adhesion kinase 1 (Homo sapiens) (UniProt Q05397); test: small-molecule microarray binders of FAK, primary screen, biochemical, 635/667 nm fluorescence, BSA, DTT (AID 1130); conditions: PTK2 binding, 635 nm fluorescence, higher = more signal;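 note: composite of spot emission at 667 nm and signal to noise over triplicate slides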
Sequence of Focal adhesion kinase 1 (Homo sapiens) (Q05397 whole entry, looked up): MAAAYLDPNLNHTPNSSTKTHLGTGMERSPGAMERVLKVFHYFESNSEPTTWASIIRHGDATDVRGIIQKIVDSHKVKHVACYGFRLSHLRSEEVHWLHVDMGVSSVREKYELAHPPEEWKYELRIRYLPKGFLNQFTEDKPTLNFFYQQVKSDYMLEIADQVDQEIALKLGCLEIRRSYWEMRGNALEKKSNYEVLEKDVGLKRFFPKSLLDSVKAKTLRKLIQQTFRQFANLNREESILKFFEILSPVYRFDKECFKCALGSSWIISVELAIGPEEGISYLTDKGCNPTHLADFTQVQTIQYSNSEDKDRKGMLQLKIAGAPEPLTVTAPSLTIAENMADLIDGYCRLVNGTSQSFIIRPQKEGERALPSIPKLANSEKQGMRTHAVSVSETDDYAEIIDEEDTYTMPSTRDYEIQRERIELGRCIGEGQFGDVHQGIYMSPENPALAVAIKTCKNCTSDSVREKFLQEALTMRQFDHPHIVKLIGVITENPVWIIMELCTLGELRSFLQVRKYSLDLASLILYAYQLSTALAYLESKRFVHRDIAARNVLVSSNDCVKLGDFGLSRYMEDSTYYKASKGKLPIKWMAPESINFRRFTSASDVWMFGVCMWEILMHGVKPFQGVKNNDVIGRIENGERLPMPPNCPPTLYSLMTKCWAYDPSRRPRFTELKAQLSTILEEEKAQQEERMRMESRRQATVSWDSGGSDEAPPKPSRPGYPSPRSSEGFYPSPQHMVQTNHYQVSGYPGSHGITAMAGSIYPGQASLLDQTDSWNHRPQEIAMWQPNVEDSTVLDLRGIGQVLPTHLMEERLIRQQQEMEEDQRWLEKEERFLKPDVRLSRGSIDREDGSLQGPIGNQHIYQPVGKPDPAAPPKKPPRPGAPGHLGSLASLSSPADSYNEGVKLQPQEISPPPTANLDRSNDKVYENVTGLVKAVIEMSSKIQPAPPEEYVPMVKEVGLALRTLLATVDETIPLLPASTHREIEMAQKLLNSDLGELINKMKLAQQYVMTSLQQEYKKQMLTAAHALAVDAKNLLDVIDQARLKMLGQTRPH

[4] = test system: Fibrinogen (Alexa647-labelled); test: fibrinogen binders on compound microarrays, profiling panel, artefact control for SMM control-protein annotation, biochemical, small-molecule microarray, 635/667 nm fluorescence (AID 1131); conditions: fibrinogen-A647 binding fluorescence, higher = more signal;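 note: z-score merges 667 nm fluorescence with per-spot signal-to-noise over triplicate slides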
[5] = target: Follistatin (Homo sapiens) (UniProt P19883); test: follistatin binders on small-molecule microarrays, primary screen, biochemical, small-molecule microarray, 635/667 nm fluorescence (AID 1132); conditions: FST binding, 635 nm fluorescence, higher = more signal
Sequence of Follistatin (Homo sapiens) (P19883 whole entry, looked up): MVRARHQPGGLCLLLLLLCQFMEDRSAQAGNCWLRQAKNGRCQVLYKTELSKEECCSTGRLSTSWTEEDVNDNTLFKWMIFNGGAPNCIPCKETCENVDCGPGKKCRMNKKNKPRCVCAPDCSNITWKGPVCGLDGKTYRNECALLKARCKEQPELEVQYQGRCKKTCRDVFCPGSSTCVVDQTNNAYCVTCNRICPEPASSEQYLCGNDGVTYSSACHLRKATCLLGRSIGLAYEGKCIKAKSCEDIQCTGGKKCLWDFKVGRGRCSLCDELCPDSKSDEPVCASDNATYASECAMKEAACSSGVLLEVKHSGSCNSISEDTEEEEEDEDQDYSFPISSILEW

[6] = target: Fibroblast growth factor 2 (Homo sapiens) (UniProt P09038); test: FGF2 binders on small-molecule microarrays, primary screen, biochemical, small-molecule microarray, 635/667 nm fluorescence (AID 1133); conditions: small-molecule microarray binding, FGF2, fluorescence 635/667; higher = more signal
Sequence of Fibroblast growth factor 2 (Homo sapiens) (P09038 whole entry, looked up): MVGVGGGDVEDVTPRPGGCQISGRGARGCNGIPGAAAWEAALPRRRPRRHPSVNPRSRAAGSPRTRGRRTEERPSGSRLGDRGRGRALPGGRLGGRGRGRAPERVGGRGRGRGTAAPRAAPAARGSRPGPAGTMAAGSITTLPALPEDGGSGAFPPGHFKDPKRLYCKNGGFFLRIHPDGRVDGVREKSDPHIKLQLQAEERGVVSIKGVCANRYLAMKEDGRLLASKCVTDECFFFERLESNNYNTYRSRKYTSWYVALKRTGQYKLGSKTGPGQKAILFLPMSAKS

[7] = mitochondrial membrane potential change in A549 cells, profiling panel, cell-based, JC-1 fluorescence, basal, 24 h, 100 nL (AID 1138); conditions: higher = more signal;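 note: A549 lung adenocarcinoma cells under basal conditions with no added stimulus; test concentration not given here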
Lefty1 = Lefty1 binders on small-molecule microarrays, primary screen, biochemical, small-molecule microarray, 635/667 nm fluorescence (AID 1139); conditions: small-molecule microarray binding, fluorescence 635/667; higher = more signal
[8] = test system: wheat germ agglutinin (Triticum aestivum), Alexa647-labelled; test: wheat germ agglutinin binders on compound microarrays, profiling panel, artefact control for SMM control-protein annotation, biochemical, small-molecule microarray, 635/667 nm fluorescence (AID 1140); conditions: WGA-A647 binding, 635 nm fluorescence, higher = more signal;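 note: score merges 667 nm feature emission with signal to noise over triplicate slides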
[9] = target: Luciferin 4-monooxygenase (Photinus pyralis) (UniProt P08659); test: firefly luciferase enzyme inhibitors, primary screen, biochemical, luminescence, purified enzyme, 2006 set (AID 1141); conditions: SteadyGlo luminescence, 30 min, higher = more signal, called active from +8 up or from −8 down;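 note: cell-free assay with purified firefly luciferase at 100 ng per well in PBS; test concentration not given here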
Sequence of Luciferin 4-monooxygenase (Photinus pyralis) (P08659 whole entry, looked up): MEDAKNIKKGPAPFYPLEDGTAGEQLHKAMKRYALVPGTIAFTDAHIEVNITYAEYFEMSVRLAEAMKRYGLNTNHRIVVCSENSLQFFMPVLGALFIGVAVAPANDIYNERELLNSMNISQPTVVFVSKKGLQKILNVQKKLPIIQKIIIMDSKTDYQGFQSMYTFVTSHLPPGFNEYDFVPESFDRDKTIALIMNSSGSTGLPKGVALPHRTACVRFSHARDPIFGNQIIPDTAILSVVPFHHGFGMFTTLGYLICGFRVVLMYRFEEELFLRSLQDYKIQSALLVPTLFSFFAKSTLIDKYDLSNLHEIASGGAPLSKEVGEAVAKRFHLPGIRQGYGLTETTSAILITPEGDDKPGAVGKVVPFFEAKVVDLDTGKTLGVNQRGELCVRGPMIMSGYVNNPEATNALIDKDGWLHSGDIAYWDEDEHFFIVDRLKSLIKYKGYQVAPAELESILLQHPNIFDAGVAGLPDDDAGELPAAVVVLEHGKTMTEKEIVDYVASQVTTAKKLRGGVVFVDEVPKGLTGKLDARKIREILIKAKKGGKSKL

[10] = test system: Wnt5a (protein binding on small-molecule microarray); test: Wnt5a binders on small-molecule microarray, primary screen, biophysical, 635/667 nm fluorescence (AID 1142); conditions: 635 nm fluorescence, higher = more signal;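 note: fluorescence read at 667 nm with signal to noise per printed feature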
[11] = cell viability in Huh7 cells, primary screen, cytotoxicity control for HCV replication inhibitor project, CellTiter-Glo luminescence, basal, 48 h (AID 1143); conditions: Huh7 HCV replicon, higher = more signal, called active from +8 up or from −8 down;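 note: Huh7 hepatoma cells carrying a hepatitis C replication reporter with no stimulus; test concentration not given here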
[12] = P. aeruginosa biofilm formation inhibitors, primary screen, PAO1 strain, BacTiter-Glo luminescence, LB-PBS (AID 1144); conditions: 12 h, higher = more signal
[13] = CREB reporter modulators without forskolin, primary screen, cell-based, PC12, CRE-LacZ reporter, unstimulated (AID 1145); conditions: no forskolin, luminescence, 4.5 h, higher = more signal, called active from +8 up or from −8 down
[14] = CREB reporter modulators under forskolin, primary screen, cell-based, PC12, CRE-LacZ reporter, forskolin-stimulated (AID 1146); conditions: luminescence, 4.5 h, higher = more signal, called active from +8 up or from −8 down;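 note: PC12 cells with 6xCRE LacZ reporter stimulated by forskolin 10 µM; beta-galactosidase reporter signal reflecting CREB driven transcription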
[15] = target: Streptavidin (Streptomyces avidinii) (UniProt P22629); test: streptavidin binders on small-molecule microarray, primary screen, artefact control for SMM compound annotation, biophysical, 635/667 nm fluorescence (AID 1147); conditions: streptavidin binding, higher = more signal;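 note: signal reflects streptavidin binding to arrayed compounds as a control protein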
Sequence of Streptavidin (Streptomyces avidinii) (P22629 whole entry, looked up): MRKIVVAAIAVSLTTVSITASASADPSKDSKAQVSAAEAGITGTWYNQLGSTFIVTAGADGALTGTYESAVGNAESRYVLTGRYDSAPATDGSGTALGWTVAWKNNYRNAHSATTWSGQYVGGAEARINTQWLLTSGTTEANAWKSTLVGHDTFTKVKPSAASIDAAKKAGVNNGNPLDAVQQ

[16] = small-molecule binders of probe aInhba, primary screen, biochemical, small-molecule microarray, 635/667 nm fluorescence (AID 1148); conditions: higher = more signal;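 note: score merges 667nm spot fluorescence with signal-to-noise for antibody binding to printed compounds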
Torsin-1A (Homo sapiens) [17] = target: Torsin-1A (Homo sapiens) (UniProt O14656); test: torsin A binders from cell lysate, primary screen, small-molecule microarray, wild-type, 635/667 nm (AID 1149); conditions: COS7 hTOR1A-WT lysate, 635 nm fluorescence, higher = more signal
Sequence of Torsin-1A (Homo sapiens) (O14656 whole entry, looked up): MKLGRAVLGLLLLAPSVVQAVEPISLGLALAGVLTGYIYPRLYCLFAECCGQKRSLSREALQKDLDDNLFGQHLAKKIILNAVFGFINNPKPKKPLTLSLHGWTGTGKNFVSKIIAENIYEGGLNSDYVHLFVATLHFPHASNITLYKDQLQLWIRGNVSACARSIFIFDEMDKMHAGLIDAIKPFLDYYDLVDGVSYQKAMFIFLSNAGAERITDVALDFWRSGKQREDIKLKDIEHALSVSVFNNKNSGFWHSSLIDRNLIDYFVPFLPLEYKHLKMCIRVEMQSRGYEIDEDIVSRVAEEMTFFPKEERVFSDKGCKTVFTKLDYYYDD

Torsin-1A (Homo sapiens) [18] = target: Torsin-1A (Homo sapiens) (UniProt O14656); test: small-molecule binders of mutant TOR1A in lysate, primary screen, cell lysate, small-molecule microarray, COS7 lysate, 635/667 nm fluorescence (AID 1150); conditions: COS7 hTOR1A mutant lysate, 635 nm fluorescence, higher = more signal;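 note: score pools 667 nm emission and signal to noise measuring lysate protein binding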
[19] = test system: Sonic hedgehog protein (Shh); test: small-molecule binders of Shh protein, primary screen, biochemical, small-molecule microarray, 635/667 nm fluorescence (AID 1151); conditions: small-molecule microarray binding, 635 nm fluorescence; higher = more signal;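 note: Shh protein binding to compounds spotted on small-molecule microarray slides; score combines spot fluorescence intensity with signal-to-noise across triplicate slides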

SMILES | composite z-score [1] | composite z-score [2] | composite z-score [3] | composite z-score [4] | composite z-score [5] | composite z-score [6] | z-score [7] | composite z-score (Lefty1) | composite z-score [8] | z-score [9] | composite z-score [10] | z-score [11] | z-score [12] | z-score [13] | z-score [14] | composite z-score [15] | composite z-score [16] | composite z-score (Torsin-1A (Homo sapiens) [17]) | composite z-score (Torsin-1A (Homo sapiens) [18]) | composite z-score [19]
COCCOC(=O)N1C(=O)[C@@]2(c3cc(C#CCNC(N)=O)ccc31)[C@H](C(=O)NC[C@H](O)c1ccccc1)[C@H]1C(=O)O[C@H](c3ccccc3)[C@H](c3ccccc3)N1[C@@H]2c1ccc(OCCO)cc1 | 0.991 | 1.16 | 0.707 | 0.884 | 1.18 | 0.581 | -0.71 | 0.753 | 0.851 | -0.496 (inactive) | 0.0906 | -0.8 (inactive) | -0.297 (inactive) | -0.606 (inactive) | -0.965 (inactive) | 0.516 | -0.192 | 0.131 | 0.219 | 0.783
C=CCC(OC(C)=O)[C@@H]1[C@@H](N(Cc2cccc3ccccc23)C(=O)c2ccc(C)cc2)c2cc(OCCCO)ccc2N1C(=O)c1ccc2ccccc2n1 (stereo not given in full) | -0.24 | 0.098 | 0.348 | 0.682 | 0.584 | 0.0013 | 0.644 | 0.644 | 0.391 | -1.05 (inactive) | 0.0305 | -0.846 (inactive) | -0.106 (inactive) | 0.642 (inactive) | 0.154 (inactive) | 0.2 | 0.0664 | -0.0107 | 0.121 | 0.709
C=CCC(OC(C)=O)[C@@H]1[C@@H](N(Cc2ccc(-c3cccc(C(F)(F)F)c3)o2)C(=O)Cc2ccc(F)cc2)c2cc(OCCCO)ccc2N1C(=O)c1ccc2ccccc2c1 (stereo not given in full) | -0.118 | -0.783 | -0.192 | -1.67 | 0.426 | -0.451 | 0.637 | 0.479 | -0.486 | 0.354 (inactive) | -0.314 | -0.376 (inactive) | -0.25 (inactive) | 0.279 (inactive) | 0.914 (inactive) | -0.488 | -0.2 | -0.954 | -0.244 | 0.718
C=C(COC)/C(=C/C[C@H](OC(=O)c1ccncc1)c1cccc(OCCO)c1)c1cnc2ccccc2c1 | 2.08 | 1.22 | 0.521 | 0.893 | 1.36 | 0.694 | 0.365 | 1.62 | 1.4 | -0.631 (inactive) | 0.154 | 0.0839 (inactive) | 0.0918 (inactive) | 0.769 (inactive) | 0.506 (inactive) | 1.7 | 0.322 | 0.839 | 0.897 | 2.02
CC(=O)c1ccc(C(O)C2C=CC3C(=O)N(C)C(=O)C3N2NC(=O)OC(C)(C)C)cc1 (stereo not given) | 0.777 | 1.23 | 1.54 | 1.05 | 0.046 | 0.14 | -0.082 | 0.337 | 1.34 | -0.068 (inactive) | 0.468 | 0.847 (inactive) | 0.626 (inactive) | 0.246 (inactive) | 1.51 (inactive) | 1.83 | 0.182 | -0.0551 | 0.548 | -0.0538
O=C1C2C=CC(C(O)C(c3ccccc3)c3ccccc3)N(Nc3ccccc3)C2C(=O)N1c1ccccc1 (stereo not given) | 0.59 | 1.28 | 0.175 | 1.03 | 1.29 | 0.472 | 0.0105 | 0.707 | 0.882 | -1.05 (inactive) | 0.422 | -0.374 (inactive) | -1.06 (inactive) | 0.629 (inactive) | -0.222 (inactive) | 0.828 | 0.271 | 0.616 | 0.984 | 0.734
CC(C)CNC(=O)[C@@H]1c2ccccc2C(=O)N(CC23CC4CC(CC(C4)C2)C3)[C@H]1c1ccc(CO)cc1 | 1.94 | 1.14 | 0.257 | 0.592 | 0.466 | -0.0903 | 0.47 | 0.366 | 0.674 | 1.27 (inactive) | 0.0626 | -3.74 (inactive) | -1.44 (inactive) | -0.206 (inactive) | -0.401 (inactive) | 0.524 | -0.212 | -0.218 | 0.546 | 0.354
O=C1C2C=CC(C(O)c3ccc([N+](=O)[O-])cc3)N(Nc3ccccc3)C2C(=O)N1c1ccccc1 (stereo not given) | 0.175 | 0.976 | 1.38 | 1.02 | 0.544 | -0.239 | -0.467 | 0.27 | 0.611 | -0.284 (inactive) | 0.0051 | 0.0203 (inactive) | -0.0023 (inactive) | -0.333 (inactive) | 0.495 (inactive) | -0.146 | -0.101 | -0.132 | 0.221 | -0.653
CN(C)CCCCNC(=O)[C@H]1C[C@H]2C(=O)N[C@@H](Cc3ccccc3)C(=O)N2[C@H]1c1cccc(OCCO)c1 | 0.807 | -0.562 | -0.0598 | -0.205 | 1.21 | 0.694 | -0.0938 | 0.365 | -0.0282 | 0.801 (inactive) | -0.113 | -0.307 (inactive) | -0.584 (inactive) | -1.07 (inactive) | -1.16 (inactive) | -0.203 | -0.128 | -0.163 | 0.59 | 0.878
C=CCOC(=O)[C@H]1[C@@H]2C(=O)O[C@@H](c3ccccc3)[C@@H](c3ccccc3)N2[C@@H](c2ccc(OCCOC(=O)[C@@H]3C[C@@H]4C(=O)N[C@@H](Cc5ccccc5)C(=O)N4[C@@H]3c3ccc(O)cc3)cc2)[C@]12C(=O)Nc1ccccc12 | 1.78 | 1.19 | 1.53 | 0.911 | 1.32 | 1.33 | -1.15 | 0.948 | 1.2 | -0.497 (inactive) | 0.5 | 0.247 (inactive) | -0.661 (inactive) | 0.679 (inactive) | -0.158 (inactive) | 0.537 | -0.0762 | 0.83 | 0.8 | 1.03
